Source: a collection of fitness landscapes (doi:10.1016/j.celrep.2020.107928)
Over roughly 81,000 sequences, “one-hybrid fitness for binding NBS DNA” has its median near -0.1; the highest 2% begin near 0.36. This is one part of a sample in which the highest values are shown more often than they occur.

B1: Caulobacter ParB omega fusion; a variant is named by its letters at X, in order, B8GW30 (parent)
chain: MESVVVGEPGMSEGRRGLGRGLSALLGEVDAAPAQAPGEQLGGSREAPIEILQRNPDQPRRTFREEDLEDLSNSIREKGVLQPILVRPSPDTAGEYQIVAGERAWRAAQRAGLKTVPIMVRELDDLAVLEIGIIENVQRADLNVLEEALSYKVLMEKFERTQENIAQTIGKSXSHVANXMRLLXLPDEVQSYLVSGELTAXHARAIAAAADPVALAKQIIEGGLSVRETEALARKAPNLSAGKSKGGRPPRVKDTDTQALESDLSSVLGLDVSIDHRGSTGTLTITYATLEQLDDLCNRLTRGI

Variants of: B1
Test: one-hybrid fitness for binding NBS DNA (the Noc-binding site; scaled: cognate 1, non-cognate 0); higher = stronger binding
Details: with NBS DNA site
Summary of the method: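 Bacterial one-hybrid selection in E. coli USO rpoZ- hisB- pyrF- with a HIS3 reporter carrying the site 19 bp from the promoter, screening Caulobacter ParB libraries with four specificity codons randomised (NNS). Cells grew 48 hours at 37°C on M9-minus-histidine plus 0.1 mM IPTG and 5 mM 3-AT. Plasmids before and after selection were Illumina-sequenced, three replicate libraries pooled, and variants under 10 reads dropped. Fitness is the log change in variant-to-wild-type read ratio, rescaled to cognate 1, non-cognate 0.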

one-hybrid fitness for binding NBS DNA, 0.208:
QRSD

one-hybrid fitness for binding NBS DNA, 0.622:
RTKS

one-hybrid fitness for binding NBS DNA, 0.374:
QSRC

one-hybrid fitness for binding NBS DNA, 0.39:
RTVS

one-hybrid fitness for binding NBS DNA, 0.271:
QCSQ

one-hybrid fitness for binding NBS DNA, 0.529:
QHKY

one-hybrid fitness for binding NBS DNA, 0.425:
QKRC

one-hybrid fitness for binding NBS DNA, 0.288:
RTRV

one-hybrid fitness for binding NBS DNA, 0.232:
QRVG

one-hybrid fitness for binding NBS DNA, 0.424:
QCFT

one-hybrid fitness for binding NBS DNA, 0.489:
QRRC

one-hybrid fitness for binding NBS DNA, 0.548:
QTRC

one-hybrid fitness for binding NBS DNA, 0.418:
RTKY

one-hybrid fitness for binding NBS DNA, ≤ 0.2:
KFHF
LSDV
QMHF
GKLV
PMVT
VREL
QRSP
QPSQ
MSPC
KWCV
LAAG
HYQF
QSFN
QDFR
QSFH
QPFR
FCHW
TICV
LGEA
FLQL
LSCN
HMKT
TSIM
LVHF
QKYC
QMYC
QTYC
QPRC
QKDC
QTDC
QMDC
PNKD
RLIW
CRYF
IAWR
GMPT
VMEC
LQWD
PYKF
ENTG
QSYC
QSDC
IMYD
YWMG
DRAT
QPFT
NRAT
RWNW
MQNW
DCWS
TDLC
NLFC
PGYI
MRFG
SRKF
PKCF
VYYR
QIKG
QPKG
QTIG
QTVG
KESF
IFWR
KAHR
AQIS
RGNV
HSPH
WDHG
KMKY
QYNQ
QYCQ
QYSQ
RSEI
SPTR
RTDY
RTVP
RTVN
RTVH
RTKD
RTVY
RTYY
RPKY
QFSY
LCCW
SFAL
PWTQ
SYNN
PQEL
MDPA
QCMN
FPNL
PFHL
LLMP
FGTY
RTKP
ANHS
KTFT
KTYT
KTDT
KTVT
HMYT
SGID
QDWR
DLYM
MQVF
PLIS
QPKY
QIKP
QHVY
QIKD
QHQY
QSVY
QGKY
QCVY
GTNT
PYEG

one-hybrid fitness for binding NBS DNA, 0.797:
QRAT

one-hybrid fitness for binding NBS DNA, 0.37:
QSFR

one-hybrid fitness for binding NBS DNA, 0.302:
QSKG

one-hybrid fitness for binding NBS DNA, 0.38:
RTRY

one-hybrid fitness for binding NBS DNA, 0.377:
QCKG

one-hybrid fitness for binding NBS DNA, 0.396:
KTKT

one-hybrid fitness for binding NBS DNA, 0.406:
QMRC

one-hybrid fitness for binding NBS DNA, 0.315:
QSFT

one-hybrid fitness for binding NBS DNA, 0.296:
QRYC

one-hybrid fitness for binding NBS DNA, 0.485:
QRKG

one-hybrid fitness for binding NBS DNA, 0.22:
QREC

one-hybrid fitness for binding NBS DNA, 0.659:
QRSS

one-hybrid fitness for binding NBS DNA, 0.723:
QRFT

one-hybrid fitness for binding NBS DNA, 0.3:
RTKN

one-hybrid fitness for binding NBS DNA, 0.364:
QIKY

one-hybrid fitness for binding NBS DNA, 0.394:
QYKQ

one-hybrid fitness for binding NBS DNA, 0.434:
QRSQ

one-hybrid fitness for binding NBS DNA, 0.44:
KTRT

one-hybrid fitness for binding NBS DNA, 0.503:
QTKG

one-hybrid fitness for binding NBS DNA, 0.313:
QYVQ

one-hybrid fitness for binding NBS DNA, 0.204:
QCYC

one-hybrid fitness for binding NBS DNA, 0.651:
RTKH

one-hybrid fitness for binding NBS DNA, 0.435:
QYRQ

one-hybrid fitness for binding NBS DNA, 0.517:
QCFR
QSKY

one-hybrid fitness for binding NBS DNA, 0.59:
QCKY

one-hybrid fitness for binding NBS DNA, 0.512:
QCRC
